Compound activity: PubChem, Sanford-Burnham Center for Chemical Genomics
Rows were chosen to be rich in hits. Some 31% of all compounds tested hit in one or more screens of this group.
CYP2C9 inhib: human CYP2C9 inhibition; P11712; CYP2C9 Supersomes, luciferin-H conversion, luminescence; inhibition, % at 5 µM; hit rate 20% among 96,000;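 active = blocking of liver enzyme CYP2C9 beyond about 50% at 5 µM, limit read from the data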
CYP2C19 inh: blocks human cytochrome P450 2C19 | P33261 | CYP2C19 Supersomes, luciferin-H EGE luminescence, 30 min | inhibition, % at 5 µM | hit rate 21% among 96,000;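 active = CYP2C19 inhibition above a set limit at 5 µM in the primary screen, cut at about 50% in these data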
PLAP activator: human PLAP activation. P05187. hit rate 1.2% among 96,000. activation fold at 20 µM. purified PLAP enzyme, luminescent substrate read-out; active compounds read high; in the data active = activation fold above about 2
Target sequence (P05187 whole entry, looked up): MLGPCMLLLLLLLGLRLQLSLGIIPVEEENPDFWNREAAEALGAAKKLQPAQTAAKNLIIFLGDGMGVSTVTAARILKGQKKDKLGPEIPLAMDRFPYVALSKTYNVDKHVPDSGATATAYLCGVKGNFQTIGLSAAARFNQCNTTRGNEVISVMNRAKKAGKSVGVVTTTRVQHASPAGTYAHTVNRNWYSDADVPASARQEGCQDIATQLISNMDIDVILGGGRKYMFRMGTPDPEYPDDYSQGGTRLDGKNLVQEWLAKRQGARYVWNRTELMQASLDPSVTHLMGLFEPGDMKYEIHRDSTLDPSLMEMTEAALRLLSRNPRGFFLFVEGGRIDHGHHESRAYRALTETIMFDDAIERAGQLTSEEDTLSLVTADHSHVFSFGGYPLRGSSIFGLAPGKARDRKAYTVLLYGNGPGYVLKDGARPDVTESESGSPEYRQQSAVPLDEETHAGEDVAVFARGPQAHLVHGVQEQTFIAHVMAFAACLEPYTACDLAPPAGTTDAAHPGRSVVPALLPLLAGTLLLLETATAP
CYP2C9 activ: activators of human CYP2C9 | P11712 | recombinant CYP2C9, luciferin-H conversion, luminescence; active compounds read high; factor 1 = untreated enzyme, 0 = blocked | activation factor at 5 µM | hit rate 1.4% among 96,000 | AID 1024;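 active = activation factor of 2 or more for CYP2C9 at a 5 µM dose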
CYP2C19 act: activators of human cytochrome P450 2C19. activation factor at 5 µM. AID 1025. 96,000 tested, under 10 active. P33261. recombinant CYP2C19, luciferin-H EGE luminescence; active compounds read high; 0 = fully inhibited enzyme, 1 = untreated enzyme;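 active = activation factor of at least 2 at 5 µM in the primary screen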
Hits are given with their value; n = inactive; x = no result shown.

SMILES	CYP2C9 inhib	CYP2C19 inh	PLAP activator	CYP2C9 activ	CYP2C19 act
CC(C(=O)c1c[nH]c2ccccc12)N1CCc2ccccc2C1 (stereo not given)	76	n	n	n	n
COc1ccc(CCN(C)Cc2c(F)cccc2F)cc1OC	n	80	n	n	n
COc1ccc(Cn2c(N)c(C(=O)NCc3ccco3)c3nc4ccccc4nc32)cc1	84	59	n	n	n
CC(C)NC(C)C(=O)C12CC3CC(CC(C3)C1)C2 (stereo not given)	n	n	n	n	n
Cc1ccc(S(=O)(=O)Nc2cc(C(=O)N3CCC4(CC3)OCCO4)ccc2N2CCCCC2)cc1	63	54	n	n	n
Nc1c(C(=O)NCc2ccco2)c2nc3ccccc3nc2n1CCN1CCOCC1	61	n	n	n	n
O=P(NS(=O)(=O)c1ccc(Br)cc1)(Oc1ccccc1)Oc1ccccc1	98	n	n	n	n
OC(c1ccccc1)(c1ccccc1)C1CCNCC1	60	n	n	n	n
CCOC(=O)C1=C(N)Oc2cc(C)oc(=O)c2C12C(=O)N1c3c(cccc32)C(C)=CC1(C)C (stereo not given)	n	53	n	n	n
c1ccc2c(CN3CCCCCCC3)c[nH]c2c1	n	n	n	n	n
CC(=O)OC1(Cc2ccccc2)CN2CCC1c1ccccc12 (stereo not given)	60	74	n	n	n
CCCCn1c(N)c(C(=O)NCc2cccs2)c2nc3ccccc3nc21	n	n	n	n	n
CCCCCCn1c(N)c(C(=O)NCCN2CCOCC2)c2nc3ccccc3nc21	n	54	n	n	n
COC(=NC1CCCCC1)C(O)c1c[nH]c2ccccc12 (stereo not given)	n	n	n	n	n
CCCCCn1c(N)c(C(=O)NCCN2CCOCC2)c2nc3ccccc3nc21	n	n	n	n	n
N[C@@H](Cc1c[nH]c2ccccc12)c1nnc(SCc2ccc(Cl)cc2)o1	n	66	n	n	n
CCOc1ccc(-n2c(O)c(C=NCCN3CCNCC3)c(=O)[nH]c2=O)cc1	n	n	n	n	n
CCOc1cccc(OCC)c2c(C)[n+](CC3CCCO3)c(C)c1-2 (stereo not given)	n	n	n	n	n
CCOP(=S)(OCC)SCC(=O)NC(C)(CC)C(=O)O (stereo not given)	84	n	n	n	n
COc1ccc(CCNC(=O)c2c(N)n(CCN3CCOCC3)c3nc4ccccc4nc23)cc1OC	83	54	n	n	n
CC(=O)OC1(c2ccc(C)cc2)CN2CCC1c1ccccc12 (stereo not given)	n	99	n	n	n
CCN1C(=O)c2ccccc2Sc2ccc(C(=O)N3CCC4(CC3)OCCO4)cc21	83	n	n	n	n
CCCC1(CCC)C(=O)NC(=Nc2ccccc2)NC1=O	54	n	n	n	n
Cc1ccc(NC(=O)CN2C(=O)CN=C(c3ccccc3)c3cc(Cl)ccc32)cc1	80	90	n	n	n
Oc1ccc(/C=N/NP(=S)(c2ccccc2)c2ccccc2)c(O)c1O	96	83	2.4	n	n
SMILES	CYP2C9 inhib	CYP2C19 inh	PLAP activator	CYP2C9 activ	CYP2C19 act
O=C(Cn1cnc2sc3c(c2c1=O)CCCC3)NCCC(=O)N1CCC2(CC1)OCCO2	x	x	n	x	x
O=P(NS(=O)(=O)c1ccccc1)(Oc1ccccc1)Oc1ccccc1	65	n	n	n	n
Cn1c(C(=O)O)c(CC(=O)N2CCN(Cc3ccccc3)CC2)c2ccccc21	n	n	n	n	n
COCCCn1c(N)c(C(=O)NCCC(C)C)c2nc3ccccc3nc21	n	n	n	n	n
CCCCC12CNCC(C)(CNC1)C2=O	n	n	n	n	n
CC1CN(O)C2CCc3nonc3C12O (stereo not given)	n	n	n	n	n
CCCCC1(CCCC)C(=O)NC(=Nc2cccc(C)c2)NC1=O	60	61	n	n	n
Cc1cc2c(s1)NC(=O)CN=C2c1cccs1	n	50	n	n	n
Nc1c(C(=O)NCc2ccco2)c2nc3ccccc3nc2n1Cc1ccc(F)cc1	n	n	n	n	n
ClC1=CCC2CN(CCN3CCCCC3)CC2C1 (stereo not given)	n	n	n	n	n
CN1CCc2nc3ccc(F)cc3c(C(N)=O)c2C1	n	n	n	n	n
COc1ccc(CCNCc2ccccn2)cc1OC	n	n	n	n	n
Oc1ccc(/C=N/NP(=S)(c2ccccc2)c2ccccc2)cc1O	99	90	n	n	n
CCOCCN1CCC(OC(C)=O)C(C)C1 (stereo not given)	n	n	n	n	n
